Data reported in article PMC4336329 (PLoS ONE, 2015).
Among all 310,000 compounds or so, about 14,000 (4.5%) showed an effect of 50% or more. The effect is printed as a negative number. This is one part of a sample in which strong results are shown more often than they occur.

target: human ether-à-go-go-related gene (hERG) potassium channel (human, UniProt Q12809); experiment: primary screen, population patch clamp on CHO cells stably expressing hERG; higher = less effect of the substance
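Further: peak tail current of the secondary pulse compared with the same well before compound.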

human ether-à-go-go-related gene (hERG) potassium channel, sequence (Q12809 whole entry, looked up): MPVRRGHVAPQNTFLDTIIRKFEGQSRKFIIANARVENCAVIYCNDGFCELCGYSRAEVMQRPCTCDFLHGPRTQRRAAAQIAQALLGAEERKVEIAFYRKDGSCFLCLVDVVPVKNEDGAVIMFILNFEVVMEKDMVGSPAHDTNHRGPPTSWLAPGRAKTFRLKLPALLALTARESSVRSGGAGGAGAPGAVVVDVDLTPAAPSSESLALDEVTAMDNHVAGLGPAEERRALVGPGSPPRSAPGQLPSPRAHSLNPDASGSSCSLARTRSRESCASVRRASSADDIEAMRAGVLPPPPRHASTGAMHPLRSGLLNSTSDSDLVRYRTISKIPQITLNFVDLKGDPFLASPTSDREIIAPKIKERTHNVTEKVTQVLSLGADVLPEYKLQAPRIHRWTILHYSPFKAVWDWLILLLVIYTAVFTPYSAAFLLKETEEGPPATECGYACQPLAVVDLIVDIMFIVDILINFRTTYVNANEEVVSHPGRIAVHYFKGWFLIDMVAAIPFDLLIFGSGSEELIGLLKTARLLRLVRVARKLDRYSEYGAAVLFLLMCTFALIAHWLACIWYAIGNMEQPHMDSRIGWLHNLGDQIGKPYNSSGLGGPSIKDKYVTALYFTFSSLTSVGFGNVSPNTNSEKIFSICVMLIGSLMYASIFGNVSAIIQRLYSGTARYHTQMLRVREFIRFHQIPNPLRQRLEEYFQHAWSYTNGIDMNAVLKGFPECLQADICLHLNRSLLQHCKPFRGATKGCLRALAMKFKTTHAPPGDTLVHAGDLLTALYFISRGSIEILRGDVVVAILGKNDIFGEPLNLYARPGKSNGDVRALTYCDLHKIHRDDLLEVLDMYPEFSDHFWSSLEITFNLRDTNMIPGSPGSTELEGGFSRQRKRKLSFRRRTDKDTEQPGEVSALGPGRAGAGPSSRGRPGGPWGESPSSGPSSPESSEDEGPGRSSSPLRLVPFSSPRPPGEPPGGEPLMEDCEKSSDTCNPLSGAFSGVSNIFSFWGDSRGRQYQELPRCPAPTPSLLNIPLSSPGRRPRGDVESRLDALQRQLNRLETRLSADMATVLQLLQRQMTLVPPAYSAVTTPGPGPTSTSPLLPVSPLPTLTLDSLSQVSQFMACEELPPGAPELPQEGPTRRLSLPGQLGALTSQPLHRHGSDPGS

Structure (SMILES) | hERG current change (%, negative = inhibition) at 10uM
Cc1ccc(N2CC(C(=O)N3CCC(C(=O)NC(C)(C)C)CC3)CC2=O)cc1 (centres unmarked) | 20.2%
Cc1noc(C)c1S(=O)(=O)NCc1ccc(CN(C)C)cc1.Cl | 6.09%
Cc1ccc(-c2nc(CS(=O)CC(=O)NCCCN3CCN(Cc4ccccc4)CC3)c(C)o2)cc1 (centres unmarked) | -38.2%
Cc1ccc(N2CCN(C(=O)c3cccs3)CC2)c(C)c1 | -10.6%
Cc1ccc2nc(N/N=C/c3ccccc3F)nc(-c3ccccc3)c2c1 | 0.778%
Cc1ccc(NC(=O)c2ccccc2NS(=O)(=O)c2ccc(Cl)s2)cc1S(=O)(=O)N1CCOCC1 | 0.321%
CCN(CC)CCNC(=O)c1cc([N+](=O)[O-])c(N(C)C)cc1OC.Cl | -12%
CC(=O)c1ccc(S(=O)(=O)NCCc2cn3ccc(C)cc3n2)cc1 | -29.9%
Nc1c2c(nc3ccc(Br)cc13)N(C1CCCCC1)CC2.O=C(O)C(=O)O | -70.1%
CCCOc1cccc(C2C(C(=O)c3cc4ccccc4o3)=C(O)C(=O)N2c2cc(C)on2)c1 (centres unmarked) | -7.72%
Cc1nn(CC(=O)Nc2ccc(C(=O)N3CCCC3)cc2)c(=O)c2ccccc12 | -1.72%
Cc1cc2c(cc1C)C(=O)NC(C)(C)C2 | 8.73%
Clc1ccc(CNc2nc(N3CCOCC3)nc(N3CCOCC3)n2)cc1 | -20%
Cn1c(NC(=O)c2ccc(F)cc2)nc2ccccc21 | 21.5%
COCC1CCN(C(=O)c2cc(COc3ccccc3SC)on2)C1 (centres unmarked) | -33.9%
COc1ccc(C(=O)N2CCC(n3nccc3NC(=O)C3CC3)CC2)c(OC)c1OC | 24.7%
O=C(Nc1ccc2c(c1)CCC2)c1cccc(S(=O)(=O)N2CCN(c3ccc(F)cc3)CC2)c1 | -3.29%
CSc1ccccc1NC(=O)c1ccc(N2CC3CC(C2)c2cccc(=O)n2C3)c(NC(=O)c2ccncc2)c1 (centres unmarked) | -30.1%
COc1cc(C(=O)N2CCN(C(=O)C3CC3)CC2)cc(OC)c1OC | 3.78%
Cc1ccc(S(=O)(=O)NCC(C)n2nc(C)nc2C)cc1 (centres unmarked) | -0.542%
O=C(CSc1nn(-c2ccc(Cl)cc2)c(=S)s1)N1CCN(C(=O)c2ccco2)CC1 | -70.5%
Nc1ncc([N+](=O)[O-])cc1S(=O)(=O)c1ccccc1 | 8.32%

Structure (SMILES) | hERG current change (%, negative = inhibition) at 10uM
CSc1snc(SCC(N)=O)c1C#N | 20.6%
O=C(O)c1ccc(NC(=O)c2ccccc2NC(=O)c2cccc(F)c2)cc1 | 20.2%
Cc1ccccc1-c1nc(CN2CCC(C(=O)NCC3CCCO3)CC2)c(C)o1 (centres unmarked) | -54.5%
O=C(COc1ccc(-n2cnnn2)cc1)N1CCN(c2ccc(F)cc2)CC1 | -71.5%
CC(=O)Nc1ccc(Nc2nc(C)nc3c2oc2ccccc23)cc1 | 13.4%
Nc1ncc(Br)cc1S(=O)(=O)NCCC(=O)N1CCN(c2ccccc2)CC1 | -8.45%
CC(C)(C)OC(=O)N1CCC[C@H]1c1nnc(SCc2c(F)cccc2Cl)o1 | 2.16%
Cc1nc(NC(=O)C(Cl)Cl)sc1C(=O)N(C)C | 5.44%
COc1ccc(OC)c2[nH]c(C(=O)N3CCC(C(=O)O)CC3)cc12 | 24.6%
O=C(NCCCl)Nc1cccnc1Cl | 12.2%
Br.CCCCN1C2=NCCCN2c2cc(C)c(C)cc21 | -65.4%
Cc1ccccc1C(=O)NC(=S)Nc1ccc(S(=O)(=O)N2CCN(C)CC2)cc1 | 7.75%
CCn1c(N2CCN(C(=O)NC3CCCCC3)CC2)nc2ccccc21 | -32.5%
CCCC(=O)c1ccc(N2CCN(C(=O)c3cccs3)CC2)c(F)c1 | -75.1%
Cc1cccc(-n2c(C)cc(C)c(C#N)c2=O)c1 | 7.18%
O=C1CSC(=S)N1c1ccc(Cl)c(Cl)c1 | 20.7%
O=C1C2CCCCN2C(=O)N1CCCCN1CCN(c2cccc(Br)c2)CC1 (centres unmarked) | -61.4%
Cc1nc(C)c(-c2ccc(SCc3ccccc3F)nn2)s1 | 4.94%
COC(=O)c1cccc(NC(=S)Nc2ccccc2Cl)c1 | -3.48%
COc1cccc(/C=C2/Sc3ccc(C(=O)NCCCN4CCCC4)cc3NC2=O)c1 | -59.8%
O=C(CSc1n[nH]c(-c2ccccn2)n1)Nc1ccccc1F | -1.74%
C=CCc1cccc(CNc2ccc(S(=O)(=O)Nc3nccnc3OC)cc2)c1O | -9.98%

Structure (SMILES) | hERG current change (%, negative = inhibition) at 10uM
COn1c(-c2ccc(Cl)cc2Cl)nc2ncccc21 | -1.12%
CCOc1ccc(N2CC(C(=O)NCCc3ccc(F)cc3)CC2=O)cc1 (centres unmarked) | -65.8%
Cc1c(NC(=O)c2ccco2)cccc1-c1nc2cccnc2s1 | -45.8%
CN1CCOCCOc2ccccc2OCCOCC1 | 7.5%
CCCc1cnc(N2CCN(C(=O)c3ccc(OC)cc3)CC2)nc1 | -52.4%
Cc1ccc(N2CC(C(=O)N3CCC(C(=O)Nc4cccc(Br)c4)CC3)CC2=O)cc1 (centres unmarked) | -60.1%
O=c1cc(CN2CCN(S(=O)(=O)c3ccccc3[N+](=O)[O-])CC2)nc2sccn12 | -53.7%
CCOC(=O)c1ccc(NC(=O)Cn2c(=O)oc3ccccc32)cc1 | 10.9%
COc1cccc(CN2CCN(Cc3cc4ccccc4[nH]3)CC2CCO)c1 (centres unmarked) | -59.7%
N#C/C(=C(/O)c1ccc(Cl)cc1)c1nc2ccccc2[nH]1 | 7.3%
COc1cccc(N2CCN(C(=O)CCC(=O)N3CCOc4ccc(C)cc43)CC2)c1 | -30.3%
CCOc1ccccc1OCCCOc1ccc(C)cc1Br | 7.97%
O=C(NCc1ccco1)/C(=C/c1ccc([N+](=O)[O-])cc1)NC(=O)c1ccco1 | -69.5%
COc1cc(C(=O)N(C)CC2CCN(CCc3cccc(C(F)(F)F)c3)CC2)ccc1C | -78.8%
CC(C)(C)c1ccc(/C([O-])=C(/C(=S)NCc2ccco2)[n+]2ccccc2)cc1 | 6.63%
CCCNC(=O)NC(=O)CSc1ncc(C(F)(F)F)cc1Cl | 12.6%
CCCSc1nnc(NC(=O)c2ccco2)s1 | 2.42%
CC(=O)NCCc1nc2ccccc2n1Cc1ccccc1 | 1.05%
CCCCn1c(SCC(=O)Nc2ccc(NC(C)=O)cc2)nc2ccccc2c1=O | -2.55%
CCCCn1c(N)c(Sc2ccc([N+](=O)[O-])cc2)c(=O)[nH]c1=O | -79.5%
Cc1ccc(C)c(S(=O)(=O)N2CCN(CC(=O)NC(=O)NCc3ccco3)CC2)c1 | -24.5%
CC1CCC(C)(NS(=O)(=O)OCC(Cl)(Cl)Cl)CC1 (centres unmarked) | -21.7%

Structure (SMILES) | hERG current change (%, negative = inhibition) at 10uM
CCOC(=O)C(C)Sc1nc2c(c(=O)[nH]c(=O)n2C)n1CCc1ccccc1 (centres unmarked) | -49.8%
CCCNC(=S)N1CCC(C(=O)c2ccc3c(c2)OCCO3)CC1 | -28.9%
O=c1oc2cc(S(=O)(=O)NCCCO)ccc2c2ccc(S(=O)(=O)NCCCO)cc12 | 16.1%
CC1(c2nnc(-c3ccc(Cl)cc3)o2)CC(c2c(Cl)cccc2Cl)=NO1 (centres unmarked) | 1.13%
CC(Oc1ccc2c3c(c(=O)oc2c1)CCCC3)C(=O)NCC(O)c1ccccc1 (centres unmarked) | 16.8%
O=C(O)CCSc1nc2ccc(Br)cc2[nH]1 | 8.75%
CCCN1Cc2cccc(C(=O)Nc3ccc(CC)cc3)c2C1=O | 8.1%
CC(C)n1c(O)c(N=NC(=O)C2COc3ccccc3O2)c2ccccc21 (centres unmarked) | 12.4%
COc1ccc(C(=O)NCC(=O)N/N=C(C)\C=C\c2ccccc2)cc1OC | -19.3%
CCc1ccc(C(=O)COC(=O)c2cnccn2)cc1 | 0.242%
Cc1ccc2nc3c(c(Nc4ccc(O)cc4)c2c1)CCC3.Cl | -21.2%
CCc1cccc(CC)c1NC(=O)C1SC(=Nc2ccccc2C)C(c2nc3ccccc3s2)=C1N (centres unmarked) | 29.1%
CC(=O)N1CCN=C1SCc1cccc(Cl)c1 | -3.91%
CC(CCc1ccccc1)NC(=O)CNc1cccc([N+](=O)[O-])c1 (centres unmarked) | -30.1%
COc1ccc(N2CCN(CC(O)COc3ccc(C)c(C)c3)CC2)cc1.Cl (centres unmarked) | -43.7%
Cc1ccc(S(=O)(=O)N(C)CC(=O)N2CCN(Cc3ccccc3)CC2)cc1 | -24.6%
c1cncc(-c2nc(NCCCn3ccnc3)c3ccccc3n2)c1 | -53.5%
COc1ccc(N/C=C/C(=O)c2ccc(Cl)cc2)cc1 | -13.7%
CS(=O)(=O)Cc1ccc(C(=O)N2CCCC2c2cccs2)cc1 (centres unmarked) | 16.9%
O=C(c1ccc(F)cc1)N1CCN(C(=O)c2ccc([N+](=O)[O-])cc2)CC1 | -63.2%
